Compound activity from PubChem BioAssay.
PKA-R2B act = activators of human PKA-R2B complex. 340,000 compounds, 0.079% hits. PKA-R2B holoenzyme dissociation, Cy5-IP20 fluorescence polarization; R2B truncated from residue 108, S112A mutant; 0% DMSO only, 100% 113 µM cGMP. activation, % at 11.4 µM. P22694+P31323;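 active = activation above a cutoff set at the mean over all compounds plus 3 SD, cut at about 18% in these data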;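 note: higher means more holoenzyme dissociation and a rise in polarization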
IDE cell inh = inhibits human insulin-degrading enzyme in HEK cells; P14735; FAbetaB cleavage, fluorescence polarization; inhibition, % at 5.59 µM; 320,000 compounds, 0.41% hits; AID 434962;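 active = percent inhibition above the average of all tested compounds plus 3 SD, set per screening campaign, cut at about 16% in these data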;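 note: IDE supplied by intact live HEK cells; FP after avidin binding of uncleaved biotin substrate so inhibition keeps polarization high; 0% = DMSO wells and 100% = 60 µM reference IDE inhibitor Ii1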
PKA-R1A act = PKA-R1A complex activation; 340,000 compounds, 0.083% hits; activation, % at 11.4 µM; AID 504707; PKA-R1A dissociation, Cy5-IP20 fluorescence polarization; scaled: DMSO 0%, 113 µM cGMP 100%;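 active = percent activation above the mean of all tested compounds plus 3 SD, cut at about 19% in these data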;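 note: higher means more PKAc released from R1A so a rise in polarization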
IDE cell activ = IDE (human) activation, cell-based. P14735. 340,000 compounds, 0.073% hits. HEK cells, FAbeta-B cleavage, fluorescence polarization; 0% vehicle, 100% cell-free pure enzyme wells. activation, % at 5.96 µM;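 active = activation above the mean of all tested compounds plus 3 SD, set per screening campaign, cut at about 17% in these data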
Rin1-Abl PPI inh = inhibitors of human Rin1-Abl protein interaction. TR-FRET Rin1/Abl binding, biochemical. P00519+Q13671. 360,000 compounds, 0.4% hits. AID 588664. inhibition, % at 7.35 µM; in the data active = inhibition above about 5%, passing the limit was not always enough
Target sequence (P00519 whole entry, looked up): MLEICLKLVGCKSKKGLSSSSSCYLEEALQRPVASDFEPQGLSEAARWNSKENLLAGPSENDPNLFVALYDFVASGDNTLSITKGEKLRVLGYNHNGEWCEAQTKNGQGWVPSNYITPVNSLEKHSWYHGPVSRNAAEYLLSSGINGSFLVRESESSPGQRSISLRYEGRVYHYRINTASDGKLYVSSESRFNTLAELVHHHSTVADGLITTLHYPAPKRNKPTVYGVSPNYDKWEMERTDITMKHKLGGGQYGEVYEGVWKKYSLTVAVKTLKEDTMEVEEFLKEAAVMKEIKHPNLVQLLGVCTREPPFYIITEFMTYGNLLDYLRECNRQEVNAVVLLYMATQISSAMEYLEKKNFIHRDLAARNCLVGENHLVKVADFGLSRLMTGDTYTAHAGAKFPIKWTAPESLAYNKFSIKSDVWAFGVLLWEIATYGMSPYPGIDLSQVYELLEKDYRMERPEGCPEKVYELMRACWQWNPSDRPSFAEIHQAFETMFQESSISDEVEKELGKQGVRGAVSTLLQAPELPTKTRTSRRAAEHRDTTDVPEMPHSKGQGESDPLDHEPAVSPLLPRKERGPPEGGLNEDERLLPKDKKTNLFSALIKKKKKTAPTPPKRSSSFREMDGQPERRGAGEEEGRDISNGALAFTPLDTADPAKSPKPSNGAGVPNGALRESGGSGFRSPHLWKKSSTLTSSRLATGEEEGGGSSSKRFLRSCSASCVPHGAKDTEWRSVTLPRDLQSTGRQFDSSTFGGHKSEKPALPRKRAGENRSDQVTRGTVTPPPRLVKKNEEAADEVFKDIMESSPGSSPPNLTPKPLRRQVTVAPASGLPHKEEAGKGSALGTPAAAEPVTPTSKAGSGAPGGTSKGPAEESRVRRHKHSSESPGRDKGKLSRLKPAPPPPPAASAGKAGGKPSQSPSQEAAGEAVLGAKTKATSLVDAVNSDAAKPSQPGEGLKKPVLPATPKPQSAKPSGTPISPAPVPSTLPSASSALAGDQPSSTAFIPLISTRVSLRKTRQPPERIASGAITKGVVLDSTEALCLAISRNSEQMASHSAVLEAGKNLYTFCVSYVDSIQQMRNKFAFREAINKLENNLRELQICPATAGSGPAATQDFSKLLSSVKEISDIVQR
Target sequence (Q13671 whole entry, looked up): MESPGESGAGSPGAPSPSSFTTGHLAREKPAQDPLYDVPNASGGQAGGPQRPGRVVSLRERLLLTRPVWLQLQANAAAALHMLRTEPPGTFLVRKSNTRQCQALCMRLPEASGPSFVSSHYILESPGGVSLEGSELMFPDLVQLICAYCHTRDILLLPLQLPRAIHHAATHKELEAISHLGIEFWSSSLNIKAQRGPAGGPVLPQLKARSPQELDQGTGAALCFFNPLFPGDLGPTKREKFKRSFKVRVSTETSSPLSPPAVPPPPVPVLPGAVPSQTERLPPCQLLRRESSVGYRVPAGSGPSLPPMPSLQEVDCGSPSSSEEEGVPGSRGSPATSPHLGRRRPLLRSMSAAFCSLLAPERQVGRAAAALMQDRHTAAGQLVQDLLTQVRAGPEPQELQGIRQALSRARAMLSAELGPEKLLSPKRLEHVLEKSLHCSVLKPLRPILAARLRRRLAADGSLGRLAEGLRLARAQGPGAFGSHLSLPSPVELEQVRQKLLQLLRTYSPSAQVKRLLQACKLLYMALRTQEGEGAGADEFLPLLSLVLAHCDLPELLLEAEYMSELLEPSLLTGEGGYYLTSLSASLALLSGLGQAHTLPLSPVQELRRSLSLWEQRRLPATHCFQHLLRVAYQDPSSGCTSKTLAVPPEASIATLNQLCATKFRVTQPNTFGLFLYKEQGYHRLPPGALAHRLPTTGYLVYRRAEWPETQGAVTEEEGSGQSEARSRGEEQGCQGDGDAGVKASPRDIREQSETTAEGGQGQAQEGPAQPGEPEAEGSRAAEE
E coli Lon inh = inhibitors of E. coli Lon protease; purified E. coli Lon protease, fluorescence polarization; inhibition, % at 7.94 µM; 360,000 compounds, 0.42% hits; in the data active = inhibition above about 13%, passing the limit was not always enough;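 note: 0% = enzyme with probe and DMSO and 100% = no enzyme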
IDE inh confirm = confirmation of human insulin-degrading enzyme inhibitors in cells; shares compounds with IDE cell inh; HEK cells, FAbetaB cleavage, fluorescence polarization; inhibition, % at 5.59 µM; 1,200 compounds, 51% hits;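 active = mean inhibition across triplicate wells above the cutoff set by the earlier primary insulin-degrading enzyme screen, cut at about 16% in these data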;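 note: 0% = DMSO wells and 100% = 60 µM reference IDE inhibitor Ii1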
HEK293 tox = kills HEK cells in IDE inhibitor counter-screen | shares compounds with IDE cell inh | HEK293 cytotoxicity, ATP luminescence | inhibition, % at 5.59 µM | 1,200 compounds, 28% hits; in the data active = inhibition above about 22%;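 note: 0% = vehicle wells and 100% = reference cytotoxic drug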
Starred values were filed as active, the others as inactive; i = inactive; x = not tested or not shown. A selection: hits, their analogues and other compounds. The true share with any hit is near 1.3%.

SMILES | PKA-R2B act | IDE cell inh | PKA-R1A act | IDE cell activ | Rin1-Abl PPI inh | E coli Lon inh | IDE inh confirm | HEK293 tox
COc1cc2[nH]c3c(N4CCN(c5ccc(Cl)cc5)CC4)ncnc3c2cc1OC | -6 | 52* | -1 | -29 | -5 | -1 | 27* | 38*
Brc1cc2[nH]cnc2c2ccccc12 | -10 | 22* | 4 | -39 | -112 | -3 | 11 | 16
CCOC(=O)/C(=C/C=C1\Sc2ccccc2N1CC)C(C)=O | -4 | 101* | 3 | -146 | -22 | i | 143* | 20
COc1cc(/C=C2\SC(=S)N(NS(=O)(=O)c3ccccc3)C2=O)ccc1O | -2 | 74* | -9 | -103 | -1 | -71 | 161* | 7
Cc1ccc(NC(=O)C(C)Sc2nnc(-c3cccnc3)n2-c2ccccc2)cc1 (stereo unspecified) | -6 | 23* | -2 | -31 | 3 | 10 | 9 | 12
CN(C(=O)c1cncc(Br)c1)c1c(N)n(Cc2ccccc2)c(=O)[nH]c1=O | 0 | 4 | -7 | 0 | 7 | -12 | x | x
Cc1oc2cc3oc(=O)c(CCC(=O)N4C[C@H]5C[C@@H](C4)c4cccc(=O)n4C5)c(C)c3cc2c1C | -8 | 18* | -7 | -20 | -8 | 3 | 9 | 14
COc1cc(-c2onc3ccc(Br)cc23)cc(OC)c1OC | -7 | -4 | -2 | -1 | 0 | -2 | x | x
Cc1ccc(O)c(C(=O)c2cc(C#N)c(=O)n(-c3nccs3)c2)c1 | -9 | 51* | -1 | -43 | 2 | -211 | 65* | 10
CCN(CC)c1ccc(/C=C(\C#N)C(N)=S)cc1 | 7 | 22* | 3 | -101 | -15 | -224 | 13 | 11
Cc1oc2nc(SCC(=O)NCCCO)nc(N)c2c1C | -16 | 6 | 2 | 1 | -2 | 0 | x | x
COc1ccc(NC(=O)Cn2nnc(C(=O)NCc3ccc4c(c3)OCO4)c2N)c(OC)c1 | -6 | 1 | -4 | 4 | 4 | -9 | x | x
CCN(CC)c1ccc2cc(-c3nnc(-c4ccccc4)o3)c(=O)oc2c1 | -9 | 36* | -4 | -64 | -9 | -434 | 83* | 6
COc1cc(NC(=O)COC(=O)c2cc(S(=O)(=O)N3CCCCC3)ccc2Cl)c(C)cc1[N+](=O)[O-] | -5 | -1 | -2 | 6 | -2 | -1 | x | x
CCOC(=O)/C(=C\C=C1/Sc2ccccc2N1CC)C(C)=O | -15 | 123* | -4 | -103 | -37 | i | 156* | 23*
COc1cc(/C=C2\SC(=S)N(C(C(=O)O)c3ccccc3)C2=O)ccc1O (stereo unspecified) | -10 | 64* | -5 | -105 | -1 | -117 | 174* | 6
CCCCNC(=O)/C=C1\Sc2ccccc2NC1=O | -3 | 6 | 0 | -2 | -4 | -9 | x | x
CC1=C/C(=C\C=C(C#N)C#N)N(C)c2ccccc21 | -5 | 81* | 7 | -87 | -21 | -68 | 125* | 23*
CCC1(c2ccccc2)NC(=O)N(CC(=O)Nc2ccccc2N2CCCC2)C1=O (stereo unspecified) | -16 | -1 | -6 | -1 | 0 | 7 | x | x
Nc1ccccc1Sc1nc2ccccc2[nH]1 | 2 | 16* | -2 | -16 | 2 | -6 | 6 | 3
CCCC(=O)c1ccc(N2CCN(S(=O)(=O)c3ccc(C)cc3)CC2)c(F)c1 | -1 | -2 | -4 | 1 | 3 | -11 | x | x
CC(C)CSC1=NSC2=NC(=O)/C(=C\c3coc4ccccc4c3=O)C(=N)N12 | -6 | 63* | 8 | -128 | -4 | -256 | 106* | 8
Cc1cc[n+](C(C)C(=O)c2ccc(-c3ccccc3)cc2)cc1 (stereo unspecified) | 2 | 21* | -12 | -16 | 3 | 4 | 8 | 77*
Cc1ccc(CCNC(=O)Cc2ccc(NC3=NC4CS(=O)(=O)CC4S3)cc2)cc1 (stereo unspecified) | -10 | 17* | -11 | -21 | 4 | -2 | 8 | 6
CC1CCCC(C)N1C(=S)NCc1ccco1 (stereo unspecified) | 1 | 5 | 3 | -7 | 1 | -7 | x | x
SMILES | PKA-R2B act | IDE cell inh | PKA-R1A act | IDE cell activ | Rin1-Abl PPI inh | E coli Lon inh | IDE inh confirm | HEK293 tox
CCN1/C(=C/c2cc[n+](CCCS(=O)(=O)[O-])c3ccccc23)Sc2ccccc21 | -4 | 26* | -4 | -8 | -5 | -17 | 28* | 10
N#Cc1nnn(-c2cc(Cl)cc(Cl)c2)c1N | 10 | 3 | 7 | -1 | 0 | 1 | x | x
CCN(CC)c1ccc(C=C(c2nnnn2-c2ccccc2)c2nnnn2-c2ccccc2)cc1 | 9 | 32* | -3 | -23 | -5 | -221 | 30* | 17
Cc1ccc(N2CC(C(=O)N3CCC(C(=O)Nc4ccc(Br)cc4)CC3)CC2=O)cc1 (stereo unspecified) | -14 | 17* | 5 | -7 | 0 | -2 | 7 | 12
COc1cc2[nH]c(=S)n(C3CC3)c(=O)c2cc1OC | -7 | -2 | 1 | 1 | -4 | -12 | x | x
COc1cc(/C=N/NC(=O)CSc2ccccn2)ccc1O | -14 | 2 | -6 | 0 | -3 | 0 | x | x
CN(CCc1ccccn1)C(=O)CCC1CCCN(C(=O)c2c(F)ccc(F)c2F)C1 (stereo unspecified) | -7 | -4 | -3 | 9 | -2 | -2 | x | x
COc1ccc(CN2C[C@@H](CO)O[C@@H](n3cnc4c(NC5CC5)ncnc43)C2)cc1 | x | x | x | x | 6 | -10 | x | x
CCC(=O)Nc1c(C#N)c2nc3ccccc3nc2n1-c1ccc(C)cc1 | -4 | x | 11 | 6 | 1 | -1 | x | x
Cc1c(Br)cc(C(=O)O)c(C)c1C | -4 | -4 | -7 | 1 | 3 | 9 | x | x
N#Cc1ccc(CSc2nnc(-c3cccnc3)n2-c2ccccc2)cc1 | 0 | 19* | 11 | -27 | 7 | -8 | 11 | 28*
CN(C)c1ccc(/C=C(\C#N)C(=O)c2ccccc2)cc1 | -5 | 28* | 8 | -98 | -6 | i | 96* | 18
CCCN1C(=O)/C(=C/C=C2\N(CC)c3ccccc3C2(C)C)SC1=S | -2 | 16* | 2 | -29 | 2 | -158 | 114* | 17
O=C(CCCN=C1NS(=O)(=O)c2ccccc21)OCc1ccccc1 | -12 | -3 | 1 | 5 | -2 | -11 | x | x
CCC(=O)Nc1nc(C)c(Oc2ccccc2)c(=O)[nH]1 | -3 | 2 | -4 | 3 | -1 | 14 | x | x
CCOC(=O)C1=C(O)/C(=C/N(C)C)N=C1C | 3 | 4 | -2 | -2 | -2 | 5 | x | x
CN(CCC#N)C(=O)COC(=O)c1ccc2c(=O)n3c(nc2c1)CCC3 | 3 | 3 | -1 | 7 | 2 | 6 | x | x
